High-throughput results (PubChem)
Hits are enriched below; roughly 13% of the tested compounds scored in any of these assays.
HCMV antiviral = qHTS Assay for inhibitors of the human cytomegalovirus (HCMV) | HFF cells, HCMV-luciferase reporter, 72 h; stronger effect = lower value | activity change, negative = inhibition, % at 57.5 µM | 410,000 compounds, 4.5% hits; in the data active means activity change below about -60%; inconclusive means no clear call, values can overlap the other calls; inactive means above about -39%
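Inhibition of viral replication was scored as loss of reporter luminescence in HFFs infected with HCMV-luciferase (MOI 1 PFU/cell) for 72 h; compounds tested at 2 doses, normalized to buffer and Salinomycin controls.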
Pf growth 96h = Primary qHTS for delayed death inhibitors of the malarial parasite plastid, 96 hour incubation | P. falciparum luciferase reporter growth, 96 h | Potency, µM (doses to about 28.7 µM), usual class: inhibitors | 320,000 compounds, 6.9% hits | AID 504834, 2011
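Two parasite generations (96 h, 37 C, 5% CO2) of compound exposure in infected erythrocytes (0.05% parasitemia, 2% hematocrit). Luciferase-reporter P. falciparum; decreased luminescence indicates inhibited growth, aimed at apicoplast-acting delayed death.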
HCV inh = qHTS Assay for Inhibitors of Hepatitis C Virus (HCV) | Huh7.5.1 HCVcc-Cre infection, luciferase reporter, 44 h | Potency, µM (titrated, usually from 41.8 µM), usual class: inhibitors | 340,000 compounds, 3.4% hits
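HCVcc-Cre virus at an moi near 0.5 was added right after compound to cells cultured 4 h from seeding (1,000 cells/well). Luciferase activity was determined 44 h later, 15 min after substrate addition at RT.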
Pf growth 48h = Primary qHTS for delayed death inhibitors of the malarial parasite plastid, 48 hour incubation; P. falciparum luciferase growth in erythrocytes, 48 h; Potency, µM (highest dose often 28.7 µM), most hits filed as inhibitors; 310,000 compounds, 5.9% hits; AID 504832, 2011
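Luminescence readout; reporter = integrated firefly luciferase in P. falciparum. RBC culture at 2% hematocrit, 0.1% parasitemia final, 37 C/5% CO2; decreased signal taken as growth inhibition.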
Large screens that a line does not name were inactive; ! = not active in a repeat. Unless noted, the call rests on the fitted dose curve; in most records, active means well fitted inhibition curve with a large enough effect; inconclusive means small, poorly fitted or top-dose-only effect, or another doubt; inactive means no such curve, though single readings can be large or run the other way.

COc1ccc(N(CC(=O)Nc2cccc(N(C)S(C)(=O)=O)c2)S(=O)(=O)c2ccccc2)cc1Cl	HCV inh inconclusive, Pf growth 48h inconclusive
COc1ccc(NC(=O)c2nn(C34CC5CC(CC(C5)C3)C4)cc2[N+](=O)[O-])cc1	Pf growth 48h 4.7µM
CC(C)CNc1ccc2c(n1)C(=O)N([C@H](C)C(=O)N[C@H](CO)c1ccccc1)C2	none (no result: Pf growth 96h, HCV inh, Pf growth 48h)
O=c1c2ccccc2c(C=Nc2cccc(O)c2)c(O)n1-c1ccc2c(c1)OCO2	HCMV antiviral -86, Pf growth 96h inconclusive, Pf growth 48h inconclusive
CCOc1ccc(OCCSc2nc(-c3ccccc3)cc(=O)[nH]2)cc1	HCMV antiviral -104
Cc1cc(C)c(NC(=O)CSc2ccc(-c3sc(-c4ccccc4)nc3C)nn2)c(C)c1	none (no result: Pf growth 96h, HCV inh, Pf growth 48h)
CC1(c2ccccc2)NC(=O)N(CC(=O)Nc2ccccc2N2CCCC2)C1=O (stereo unspecified)	Pf growth 48h inconclusive
O=C(Nc1ccc(N2CCN(C(=O)c3ccccc3)CC2)cc1)c1ccc([N+](=O)[O-])o1	HCMV antiviral -101, HCV inh inconclusive, Pf growth 48h inconclusive
COc1cc(C(=O)NCC(c2cccnc2)N2CCN(c3ccccc3)CC2)cc(OC)c1OC (stereo unspecified)	Pf growth 96h inconclusive, HCV inh inconclusive, Pf growth 48h 13.1µM
OC(CCN1CCCCC1)(c1ccccc1)C1CCCCC1 (stereo unspecified)	none (no result: Pf growth 96h, HCV inh, Pf growth 48h)
CCCCNC(=O)Cn1c(=O)cc(C)c2c(C)nn(-c3ccc(CC)cc3)c21	none (no result: Pf growth 96h, HCV inh, Pf growth 48h)
CCN(CC)CCN1C(=O)C2C3c4ccccc4C(c4ccccc43)C2C1=O (stereo unspecified)	Pf growth 96h 5.2µM, Pf growth 48h inconclusive
COc1ccc2c(=O)c(C)c(-c3ccccc3)oc2c1CN(C)C	Pf growth 96h inconclusive (no result: HCMV antiviral, HCV inh)
CC(=O)C1=C(O)C(=O)N(c2cc(C(C)(C)C)on2)C1c1ccc(Br)cc1 (stereo unspecified)	Pf growth 48h 10µM (no result: Pf growth 96h)
Nc1ccc(S(=O)(=O)O)cn1	HCMV antiviral -69!, HCV inh inconclusive
Cn1c(=O)n(Cc2ccccc2Cl)c(=O)c2c1nc1n2CCN1c1ccccc1	none (no result: Pf growth 96h, HCV inh, Pf growth 48h)
CCOc1ccccc1-n1ccnc(NCc2ccc(F)cc2)c1=O	none (no result: Pf growth 96h, HCV inh, Pf growth 48h)
CC(C)c1ccc(-n2c(-c3ccccc3)c[n+]3c2CCc2ccccc2-3)cc1	HCMV antiviral -98, Pf growth 96h 0.83µM, HCV inh inconclusive, Pf growth 48h 1µM
CCc1ccc(-n2c(C)nnc2SCc2nc(-c3ccc(OC)cc3)no2)cc1	none (no result: Pf growth 96h, HCV inh, Pf growth 48h)
Cc1ccc(S(=O)(=O)C[C@@H]2OC[C@H](Cc3ccccc3)N2S(=O)(=O)c2ccc(C)cc2)cc1	HCMV antiviral -61 (no result: Pf growth 96h, HCV inh, Pf growth 48h)
Cc1ccc(NC(=O)/C(C#N)=C(\N)C(Cl)(Cl)Cl)nc1	HCV inh 10µM (no result: HCMV antiviral)
CCN(CC)c1ccc(NC(=O)c2cccn2-c2nnc(N3CCCCC3)s2)c(C)c1	none (no result: Pf growth 96h, HCV inh, Pf growth 48h)
CCOC(=O)COc1ccc(C)cc1C(=O)c1ccn2nc(-c3ccc(C)cc3)cc2n1	none (no result: Pf growth 96h, HCV inh, Pf growth 48h)
Cc1cccc(C)c1OCC(O)Cn1c2ccccc2c2ccccc21 (stereo unspecified)	HCV inh inconclusive, Pf growth 48h 10µM
Cc1ccccc1C(=O)c1cccn1CC(=O)NCC1CCCO1 (stereo unspecified)	Pf growth 96h 10µM
O=C1C2CCCN2c2ccc(S(=O)(=O)N3CCOCC3)cc2N1Cc1cccc(C(F)(F)F)c1 (stereo unspecified)	Pf growth 96h 0.52µM, Pf growth 48h 1µM (no result: HCMV antiviral, HCV inh)
Nc1c(C(=O)NCCCc2ccccc2)c2nc3ccccc3nc2n1Cc1cccs1	Pf growth 48h 12µM (no result: Pf growth 96h)
O=C(CSc1nc2c(c(=O)[nH]1)CCC2)Nc1ccccc1C(F)(F)F	none (no result: Pf growth 96h, HCV inh, Pf growth 48h)
Cn1nc(C(F)(F)F)c(/C=N/OC(=O)c2ccccc2)c1SCc1ccc(Cl)cc1	HCMV antiviral -72, Pf growth 96h inconclusive, HCV inh inconclusive
Cc1ccc(NC(=O)C(=O)Nc2ccc(C)cn2)nc1	Pf growth 96h inconclusive
COC(=O)[C@]1(C#N)[C@H](Cc2ccccc2)C(=O)N(Cc2ccc(Cl)cc2)[C@@H]1c1ccc(OC)cc1	none (no result: Pf growth 96h, HCV inh, Pf growth 48h)
OC(COCC(F)(F)C(F)(F)C(F)(F)C(F)F)Cn1c2ccccc2c2ccccc21 (stereo unspecified)	HCV inh inconclusive, Pf growth 48h 12µM
CCCCNc1c(C(=O)OCC)c(C)nc2c1cnn2CC	Pf growth 96h 15µM, HCV inh inconclusive, Pf growth 48h inconclusive
N#C/C(=C/c1ccc(Br)s1)C(=O)NCCc1c[nH]c2ccccc12	none
CC(=O)Oc1cc2c(cc1Cl)C1(CC(c3ccccc3Cl)O2)CC(C)(C)NC(=S)N1 (stereo unspecified)	HCV inh 10µM, Pf growth 48h inconclusive (no result: Pf growth 96h)
CN(Cc1ccccn1)Cc1nc(Cc2ccccc2Cl)no1	HCMV antiviral inconclusive
COC(=O)c1cccc(Nc2c(-c3cc(Br)ccc3O)nc3nc[nH]n23)c1	none (no result: Pf growth 96h, HCV inh, Pf growth 48h)
C#CCOCCOCCOCCNc1nc(N2CCN(C(=O)CCCCCCCCCCNC(=O)[C@H](CCCN=C(N)N)n3cc(C[C@@H](C)CC)nn3)CC2)nc(N2CCN(C(=O)CCCCCCCCCCNC(=O)[C@@H]([C@H](C)CC)n3cc(CCCCCN)nn3)CC2)n1	Pf growth 96h 8.3µM, HCV inh inconclusive, Pf growth 48h 3.3µM (no result: HCMV antiviral)
Cn1nc(C(F)(F)F)c(/C=N/OC(=O)c2ccc(Cl)cc2)c1Cl	none
COc1ccc(NC(=S)N2CCCC2c2ccc(OC)c(OC)c2)cc1 (stereo unspecified)	none
C[N+]1(C)CCC(OC(=O)C(O)(c2ccccc2)C2CCCC2)C1 (stereo unspecified)	HCMV antiviral -90 (no result: Pf growth 96h, Pf growth 48h)
Cc1ccc2c(c1)cc1c(=O)n(Cc3cccc(Cl)c3)nc(C)n12	none (no result: Pf growth 96h, HCV inh, Pf growth 48h)
COc1cc2c(c(OC)c1OC)-c1ccc(C(=O)O)cc1[C@@H](NC(C)=O)CC2	none (no result: Pf growth 96h, HCV inh, Pf growth 48h)
COc1ccc(NC(=O)CCCN(C)S(=O)(=O)c2ccc(C)cc2)cc1	Pf growth 96h inconclusive, HCV inh inconclusive
CCc1ccc(NC(=S)NC2CC3CCC(C2)N3Cc2ccco2)cc1 (stereo unspecified)	HCV inh inconclusive, Pf growth 48h inconclusive
COCCn1nnnc1C(C(C)C)N(Cc1cccnc1)Cc1cc2cc(OC)ccc2[nH]c1=O (stereo unspecified)	Pf growth 48h inconclusive
COc1ccc(-c2cnc(N)nc2-c2ccc(OCc3ccccc3)cc2O)cc1	Pf growth 96h 14.7µM, HCV inh inconclusive, Pf growth 48h inconclusive
COc1c(C)cc(C(=O)C2CCCN(Cc3cnc(N4CCOCC4)s3)C2)cc1C (stereo unspecified)	HCV inh 11.2µM, Pf growth 48h inconclusive
